Source: PubChem BioAssay
PGK inhibitor = T. brucei PGK inhibition; Potency, µM (titrated, usually from 57.5 µM), hits mostly inhibitors; P07378; 380,000 compounds, 0.043% hits; PGK/GAPDH coupled, Kinase-Glo luminescence, 60 min; note: nearly all actives have a fitted effect of over 60% in size
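Recombinant glycosomal PGK reaction used 1,3-bisphosphoglycerate generated in-well by GAPDH (100nM final) in 100mM TEA pH 7.6, 5mM MgCl2, 0.01% Tween-20. After 60 minutes at room temperature, ATP was read by Kinase-Glo Plus luminescence end-point.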
KCNH2 3.1 inh = inhibitors of human KCNH2 3.1 potassium channel isoform | AID 720553 | activity change, % (tested at about 1.8 µM) | U2OS KCNH2 3.1, thallium flux FluxOr; active compounds read low | 340,000 compounds, 0.95% hits;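 active = maximum activity change below -70%; inconclusive = maximum activity change from -70% to -50%; inactive = maximum activity change above -50%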;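 note: thallium influx rate constant from kinetic fluorescence after stimulation buffer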
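Normalized rate constant (relative to positive and negative DMSO controls) derived from a 2 min kinetic fluorescence read after stimulation; U2OS cells expressing the 3.1 isoform via virus at 1.77 x 10^8 /mL.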
Pin1 inh = blocks the human prolyl isomerase Pin1. Q13526. AID 504891. Pin1 FP peptide displacement, HiFluor488, 10 min. Potency, µM (series often up to 115 µM), hits mostly inhibitors. 390,000 compounds, 0.009% hits; active = well fitted inhibition curve with a large enough effect in the polarisation, with a control signal flat, not every such curve was filed as active; inconclusive = small, poorly fitted or top-dose-only effect, or effect the other way, or a change in a side signal; inactive = no such curve, though single readings can be large or run the other way; the % refers to the polarisation
Target sequence (Q13526 whole entry, looked up): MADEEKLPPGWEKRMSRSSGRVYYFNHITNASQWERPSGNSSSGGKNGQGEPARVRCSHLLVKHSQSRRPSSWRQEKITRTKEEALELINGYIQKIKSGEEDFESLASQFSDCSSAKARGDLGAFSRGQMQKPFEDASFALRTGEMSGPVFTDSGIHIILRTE
GCN5L2 inh = GCN5L2 (KAT2A) acetyltransferase inhibition; GCN5L2 HAT assay, ThioGlo1 CoA-SH fluorescence; Potency, µM (top dose mostly 58.9 µM), usual class: inhibitors; 390,000 compounds, 0.21% hits
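GCN5L2 (20nM final) in 50mM HEPES, 0.1mM EDTA pH 7.5, 0.01% Tween-20 was preincubated 15 min at room temperature with compound, then given ThioGlo1 (50uM), H3(1-25) peptide (75uM) and acetyl-CoA (70uM); CoA-thiol fluorescence (Ex340/Em540) was read at 0 and 20 min.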
hERG WT inh = blocks the wildtype human KCNH2 potassium channel. U2OS, BacMam KCNH2, thallium flux FluxOr; active compounds read low. activity change, % at 1.84 µM. 340,000 compounds, 0.37% hits. AID 720551;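 active = maximum activity change below -70%; inconclusive = maximum activity change between -70% and -50%; inactive = maximum activity change above -50%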
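U2OS cells transduced with wild-type KCNH2 virus are loaded with FluxOr dye for 45 min, and thallium flux is measured in kinetic reads before and after stimulation buffer. Rate constants are normalized to DMSO controls.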
RGS4 inhibitor = human RGS4 inhibition; 390,000 compounds, 0.039% hits; AID 504845; P49798; Transcreener GDP fluorescence polarization, RGS4-accelerated GTP hydrolysis; Potency, µM (series often up to 114 µM), most hits filed as inhibitors; note: nearly all actives have a fitted effect of over 75% in size
Target sequence (P49798 whole entry, looked up): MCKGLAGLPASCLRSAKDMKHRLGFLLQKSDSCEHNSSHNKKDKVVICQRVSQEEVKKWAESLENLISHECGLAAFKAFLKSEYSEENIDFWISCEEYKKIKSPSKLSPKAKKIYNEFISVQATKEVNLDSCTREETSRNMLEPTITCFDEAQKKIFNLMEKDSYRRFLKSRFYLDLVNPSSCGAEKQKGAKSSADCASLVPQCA
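MLSMR compounds (23 nl, pin-transferred) preincubated 10 min at room temperature with a 500nM (2x) first reagent, then RGS4 at 900nM (2x) plus Transcreener GDP mix added; fluorescence polarization (620/688 nm) read before and after 90 min at 30 °C.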
A number is an active result; - = inactive; ? = inconclusive; . = not tested or not shown; [ ] = another dose, or the depositor's remark. Hits are enriched below; roughly 1.2% of the tested compounds scored in any of these assays. Unless noted, calls come from the whole dose curve; as a rule, active = well fitted curve in the direction sought with a large enough effect; inconclusive = small, poorly fitted or top-dose-only effect, or another doubt; inactive = no such curve, though single readings can be large; an effect the other way counts as inactive or inconclusive.

SMILES | PGK inhibitor | KCNH2 3.1 inh | Pin1 inh | GCN5L2 inh | hERG WT inh | RGS4 inhibitor
OCc1ccccc1N=c1ssnc1Cl | . | . | . | - | . | .
COc1ccccc1-c1nccc(Nc2ccc(F)cc2)n1 | . | . | . | - | . | .
O=C(Nc1cccc(C(F)(F)F)c1)c1ccc2c(c1)nnn2C1CCCC1 | - | . | - | - | . | -
CC(C)(C)c1ccc(S(=O)(=O)c2cnc(SCC(=O)Nc3ccc(F)c(Cl)c3)[nH]c2=O)cc1 | ? | . | . | 28µM | . | ?
Clc1nssc1=Nc1ccc(Br)cc1 | - | - | - | 8.9µM | - | ?
Cc1ccc(OCC(=O)N2CCN(c3ccc([N+](=O)[O-])c(N4CCOCC4)c3)CC2)cc1 | - | - | - | ? | - | -
Cc1cc(=O)c2c(O)cc(O)c(C)c2o1 | . | . | . | - | . | .
CCC1Nc2ncnc(N3CCN(c4ccccc4)CC3)c2N(Cc2ccc(Br)cc2)C1=O (configuration not stated) | - | -88.0 | - | - | - | -
O=S(=O)(Nc1cccc(F)c1)c1ccc(S(=O)(=O)N2CCOCC2)cc1 | - | -74.5 | . | . | - | .
COc1ccc(-n2ncc3c(NCCCN4CCOCC4)ncnc32)cc1 | - | - | - | - | - | -
O=c1c2oc3ccccc3c2n(Cc2ccccc2F)c(=O)n1Cc1ccccc1 | - | . | - | - | . | -
O=C(c1ccc2c(c1)OCO2)C1CCCN(Cc2ccc(OC(F)F)cc2)C1 (configuration not stated) | - | -94 | - | - | - | -
O=C(OCc1csc(-c2ccccc2)n1)c1ccc(O)cc1 | - | -80 | - | - | - | -
CC(C)CCN1CCN(Cc2cccn2-c2nccs2)CC1CCO (configuration not stated) | - | - | - | - | - | -
O=C(CN1CCN(c2nc(-c3ccc(F)cc3)cs2)CC1)Nc1ccc2c(c1)OCO2 | - | -124 | - | - | - | -
Cc1ccc(S(=O)(=O)N2CCN(CC(=O)N/N=C/C=C/c3ccccc3)CC2)cc1 | - | -75 | - | - | - | -
COc1ccc(C[C@H]2CN3C(=NC[C@@H]3C(C)C)N2CCNC(=O)c2ccc(C)c(Br)c2)cc1 | - | -100.4 | - | - | -114.5 | -
Cc1[nH]n(-c2ccccc2)c(=S)c1C=NCCCN=Cc1c(C)[nH]n(-c2ccccc2)c1=S | - | - | - | 17.8µM | - | ?
CNC(=O)C(C)NS(=O)(=O)c1ccc(F)cc1 (configuration not stated) | - | - | - | - | -91.3 | -
C=C(C)[C@@H]1C2=CC(C(=O)OC)=C(C[C@@H](C(=C)C)[C@H]3O[C@H]3C3=C[C@H]1OC3=O)O2 | . | . | ? | . | . | -
Cc1ccc(C(=O)N2CCN(c3ccc(NC(=O)c4ccc(Br)o4)cc3)CC2)cc1 | - | -83.1 | - | - | - | -
COc1ccc(C2=NOC(Cn3nc(C(=O)NCc4cccc(C(F)(F)F)c4)cc3-c3ccccc3)C2)cc1 (configuration not stated) | - | -74 | - | - | - | -
CCCn1c(N)c(N(CCOC)C(=O)COC(=O)c2ccccc2NCCO)c(=O)[nH]c1=O | - | -192.4 | - | - | - | -
COc1ccc(C(=O)CC2(O)C(=O)N(Cc3ccccc3)c3ccc(Br)cc32)cc1 (configuration not stated) | - | . | - | - | . | -
CCCCn1cnc2c(SCc3ccc([N+](=O)[O-])cc3)nc(N)nc21 | - | -85.0 | - | . | - | -
SMILES | PGK inhibitor | KCNH2 3.1 inh | Pin1 inh | GCN5L2 inh | hERG WT inh | RGS4 inhibitor
Nc1c(N=Nc2ccc(-c3ccc(N=Nc4cc(S(=O)(=O)O)c5ccccc5c4N)cc3)cc2)cc(S(=O)(=O)O)c2ccccc12 | . | . | . | 2.2µM | . | .
COCCn1c(SCC(=O)Nc2ccc(S(N)(=O)=O)cc2)nc2ccccc21 | - | - | - | - | - | -
Cc1ccccc1C(=O)c1cccn1CC(=O)NCCC1=CCCCC1 | - | - | - | - | - | -
O=C(Nc1cccc(Cl)c1)c1cc(S(=O)(=O)N2CCCc3ccccc32)ccc1F | - | . | - | - | . | -
CSc1ccc(CCNC(=O)CN2C(=O)COc3ccc(S(=O)(=O)N4CCCC4)cc32)cc1 | - | . | - | - | . | -
CS(=O)(=O)Nc1cccc(-c2cncnc2NCc2cccnc2)c1 | . | . | . | - | . | .
Cn1c2cc(Br)sc2c2cnn(Cc3c(F)cccc3F)c(=O)c21 | . | . | . | - | . | .
Cc1c(C)c2cc(Cl)c(O)c(CN3CCN(C)CC3)c2oc1=O | - | - | - | 25.1µM | - | -
Cc1cc(C)n(C(C)CC(=O)Nc2cccc(C#N)c2)n1 (configuration not stated) | - | . | - | - | . | -
CCN(CC)c1ccc(/C=C/C(=O)c2ccc(Br)cc2)cc1 | - | ? | ? | - | -166.7 | -
OCC(O)CS (configuration not stated) | . | . | . | - | . | .
N#Cc1cccc(NC(=O)CSc2ccc3c4c(cccc24)C(=O)c2ccccc2-3)c1 | - | -78.4 | ? | - | -100.4 | -
Cc1ccc(C(=O)N/C(=C\c2ccc(Cl)cc2)C(=O)NC2CCCCC2)cc1 | - | . | - | - | . | -
CCC(=O)N1CCc2cc(CNC(=O)c3cccc(N(C)C)c3)ccc21 | - | . | - | - | . | -
Cc1ccc(Cl)cc1N1CCN(CC(O)COC(C)C)CC1 (configuration not stated) | - | -77.2 | - | - | - | -
Cc1cc(C)cc(N(CC(=O)NCc2ccco2)C(=O)CCC(=O)Nc2nccs2)c1 | - | -71.8 | - | - | - | -
COc1ccc(NC(=O)N2CCCC3(CCN(C(=O)c4csnn4)CC3)C2)cc1 | . | . | . | - | . | .
O=C(O)c1ccccc1NS(=O)(=O)c1ccc(N/N=C/c2ccc(O)c(O)c2)c([N+](=O)[O-])c1 | 35.5µM | - | . | . | - | ?
COc1ccccc1CNC(=O)C(NS(=O)(=O)c1ccc2c(c1)CCN2C(C)=O)C(C)C (configuration not stated) | - | . | - | - | . | -
OC(COC(c1ccc(Cl)cc1)c1ccc(Cl)cc1)CN1CCCC1 (configuration not stated) | - | -112.0 | - | . | -139.7 | -
COc1ccc(NC(=O)CSc2nc3nc(C)c(Cc4ccccc4)c(C)n3n2)cc1OC | - | . | - | - | . | -
O=C(O)c1ccccc1NS(=O)(=O)c1ccc(NN=Cc2ccc(F)cc2)c([N+](=O)[O-])c1 | - | - | . | ? | - | -
CNC(=O)CSc1nnc(-c2ccco2)n1-c1ccc(C)cc1 | - | - | - | - | - | -
COc1ccc(-c2c(-c3cc(OC)cc(OC)c3)n(C)c3ccc(-c4ccc(S(N)(=O)=O)cc4)cc23)cc1 | - | -89 | - | - | - | ?
CC(=O)Nc1ccccc1NS(=O)(=O)c1ccc(Cl)cc1 | - | - | - | - | - | -
COc1ccc(-c2nc3cnc(Oc4cccc(Cl)c4)nc3n(CCC#N)c2=O)cc1 | . | . | . | - | . | .
